From PubChem BioAssay (EPA / NIEHS)
Active and inactive are the calls of the source. The calls were made as follows: active = hit-call score of the fitted dose curve at least 0.9, where 1 is the maximum; inactive = score below 0.9.

Assay: ATG_MRE_CIS: Attagene CIS-FACTORIAL HepG2 Assay for human Metal Responsive Element (MRE) (AID 2282954)
Settings: HepG2 MRE cis-reporter transcription, Attagene multiplex; actives raise or lower the signal
Summary of the method: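 Step one: transfect HepG2 with cis-regulated reporter units. Step two: dose 24 h. Step three: isolate RNA, RT-PCR, 6-FAM label, HpaI digest, capillary electrophoresis. Fit bidirectionally to DMSO.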

Row | SMILES | outcome | AC50
1 | O=P(O)(O)Oc1ccccc1 | inactive | 
2 | FC(F)=C(F)OC(F)(F)C(F)(F)C(F)(F)F | inactive | 
3 | NC(=O)NNC(N)=O | inactive | 
4 | CC(=O)CC(N)=O | inactive | 
5 | CC(=O)OC(C)C | inactive | 
6 | CCOC(=O)c1ccccc1C(=C1C=C(Br)C(=O)C(Br)=C1)c1cc(Br)c(O)c(Br)c1 |  | 26.2 µM (active)
7 | CC=CC(F)(F)C(F)(F)C(F)(F)F | inactive | 
8 | C#CC1(O)CC[C@H]2[C@@H]3CCC4=CCCC[C@@H]4[C@H]3CC[C@@]21C (stereo not given in full) | inactive | 
9 | CCOC(=O)NNc1nncc2ccccc12 | inactive | 
10 | CCCCCCCCCCCCCCCC[N+](C)(C)CC |  | 8.94 µM (active)
11 | C[Si](C)(C)O[Si](O)(O)O | inactive | 
12 | Oc1ccc(Cl)cc1Cc1cc(Cl)ccc1O |  | 11.1 µM (active)
13 | O=[N+]([O-])C1(Br)COCOC1 | inactive | 
14 | COC(=O)/C=C/C(C)=C\C=C\C(C)=C\C=C\C=C(C)\C=C\C=C(C)\C=C\C(=O)O | inactive | 
15 | c1ccc(CCCc2ccncc2)cc1 | inactive | 

Assay: ATG_PBREM_CIS: Attagene CIS-FACTORIAL HepG2 Assay for human Phenobarbital-responsive Enhancer Module (PBREM) (AID 2282955)
Settings: HepG2 PBREM cis-reporter, Attagene multiplexed transcription; actives raise or lower the signal
Summary of the method: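 HepG2, transient MRTU transfection, 24 h dosing; RNA → oligo(dT) RT → PCR → 6-FAM extension → HpaI → CE. Bidirectional fit vs DMSO.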

Row | SMILES | outcome
16 | C=CCOc1c(Br)cc(Br)cc1Br | inactive
17 | C=COCCCC | inactive
18 | O=C1CCCCCCCCCCCCCCCO1 | inactive
19 | CCCCCCCC[N+](C)(CCCCCCCC)CCCCCCCC | inactive
20 | CC(=O)[C@@]1(O)CC[C@H]2[C@@H]3C[C@H](C)C4=CC(=O)C=C[C@]4(C)[C@@]3(F)[C@@H](O)C[C@@]21C | inactive
21 | O=Nc1ccc(O)cc1 | inactive
22 | CCCC(C)CCC(C)=O (stereo not given) | inactive
23 | CCN(CCC#N)c1ccc(N=Nc2c(Cl)cc([N+](=O)[O-])cc2Cl)cc1 | inactive
24 | COC(F)(F)C(F)(C(F)(F)F)C(F)(F)F | inactive
25 | CC(C)=CCC/C(C)=C\C#N | inactive
26 | CC=C1CC2C=CC1C2 (stereo not given) | inactive
27 | FC(F)=C(F)OC(F)(F)C(F)(F)C(F)(F)F | inactive
28 | CC=CC(F)(F)C(F)(F)C(F)(F)F | inactive
29 | CCOC(=O)NNc1nncc2ccccc12 | inactive
30 | COC(=O)/C=C/C(C)=C\C=C\C(C)=C\C=C\C=C(C)\C=C\C=C(C)\C=C\C(=O)O | inactive
